# In the supplement of paper PMC8728848:
# This excerpt belongs to a sample that is enriched for the strongest signals.
# B1: SAOUHSC 02783 (Staphylococcus aureus), Q5HD69 (protein)
# chain: MIHSKKLTLGICLVLLIILIVGYVIMTKTNGRNAQIKDTFNQTLKLYPTKNLDDFYDKEGFRDQEFKKGDKGTWIVNSEMVIEPKGKDMETRGMVLYINRNTRTTKGYYFISEMTDDSNGRPKDDEKRYPVKMEHNKIIPTKPLPNDKLKKEIENFKFFVQYGNFKDINDYKDGDISYNPNVPSYSAKYQLNNDDYNVQQLRKRYDIPTKQAPKLLLKGDGDLKGSSVGSRSLEFTFVENKEENIYFTDSVQYTPSEDTRYESN
# Key:
# Assay in all cases: glycan array binding signal (z-score within array); higher = stronger binding
# Conditions in all cases: glycan notation: IUPAC condensed, linker removed
# [1] = target: Fuc(a1-2)Gal(b1-3)GlcNAc(b1-2)Man(a1-3)[Fuc(a1-2)Gal(b1-3)GlcNAc(b1-2)Man(a1-6)]Man(b1-4)GlcNAc(b1-4)[Fuc(a1-6)]GlcNAc
# Method in brief: (§1)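 The binding signal is a Z-score computed within each array and averaged over linkers. Arrays of the same protein sequence at different concentrations or buffers were also averaged together. Data originate from 3228 arrays in the Consortium for Functional Glycomics database, kept only where the protein sequence was available.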
# [2] = target: Fuc(a1-2)Gal(b1-4)GlcNAc(b1-3)Gal(b1-4)GlcNAc(b1-2)Man(a1-3)[Fuc(a1-2)Gal(b1-4)GlcNAc(b1-3)Gal(b1-4)GlcNAc(b1-2)Man(a1-6)]Man(b1-4)GlcNAc(b1-4)GlcNAc
# Method in brief: as §1
# [3] = target: Fuc(a1-2)Gal(b1-4)GlcNAc(b1-3)GalNAc
# Method in brief: as §1
# [4] = target: Fuc(a1-2)Gal(b1-4)[Fuc(a1-3)]GlcNAc(b1-2)[Fuc(a1-2)Gal(b1-4)[Fuc(a1-3)]GlcNAc(b1-4)]Man(a1-3)[Fuc(a1-2)Gal(b1-4)[Fuc(a1-3)]GlcNAc(b1-2)Man(a1-6)]Man(b1-4)GlcNAc(b1-4)GlcNAc
# Method in brief: as §1
# [5] = target: Fuc(a1-2)Gal(b1-4)[Fuc(a1-3)]GlcNAc(b1-3)Gal(b1-4)[Fuc(a1-3)]GlcNAc(b1-3)Gal(b1-4)[Fuc(a1-3)]GlcNAc
# Method in brief: as §1
# [6] = target: Fuc(a1-2)Gal6S(b1-4)Glc6S
# Method in brief: as §1
# [7] = target: Fuc(a1-2)[Gal(a1-3)]Gal(b1-4)GlcNAc(b1-2)Man(a1-3)[Fuc(a1-2)[Gal(a1-3)]Gal(b1-4)GlcNAc(b1-2)Man(a1-6)]Man(b1-4)GlcNAc(b1-4)[Fuc(a1-6)]GlcNAc
# Method in brief: as §1
# [8] = target: Gal(a1-3)Gal(b1-4)GlcNAc(b1-2)Man
# Method in brief: as §1
# [9] = target: Gal(b1-3)GalNAc(a1-3)[Fuc(a1-2)]Gal(b1-4)GlcNAc
# Method in brief: as §1
# Gal(b1-3)GalNAc(b1-3)Gal = target: Gal(b1-3)GalNAc(b1-3)Gal
# Method in brief: as §1
# Gal(b1-3)GlcNAc = target: Gal(b1-3)GlcNAc
# Method in brief: as §1
# [10] = target: Gal(b1-3)GlcNAc(b1-2)Man(a1-3)[GlcNAc(b1-4)][Gal(b1-3)GlcNAc(b1-2)Man(a1-6)]Man(b1-4)GlcNAc(b1-4)GlcNAc
# Method in brief: as §1
# [11] = target: Gal(b1-3)[GlcNAc(b1-6)]GalNAc
# Method in brief: as §1
# [12] = target: Gal(b1-4)GlcNAc(b1-2)Man(a1-3)[Gal(b1-4)GlcNAc(b1-2)Man(a1-6)][GlcNAc(b1-4)]Man(b1-4)GlcNAc(b1-4)[Fuc(a1-6)]GlcNAc
# Method in brief: as §1
# [13] = target: Gal(b1-4)GlcNAc(b1-2)Man(a1-3)[Man(a1-6)]Man(b1-4)GlcNAc(b1-4)GlcNAc
# Method in brief: as §1
# [14] = target: Gal(b1-4)GlcNAc(b1-3)Gal(b1-4)GlcNAc(b1-2)Man(a1-3)[Gal(b1-4)GlcNAc(b1-3)Gal(b1-4)GlcNAc(b1-2)Man(a1-6)]Man(b1-4)GlcNAc(b1-4)GlcNAc
# Method in brief: as §1
# Gal(b1-6)Gal = target: Gal(b1-6)Gal
# Method in brief: as §1
# [15] = target: Gal3S(b1-3)[Fuc(a1-4)]GlcNAc
# Method in brief: as §1
# [16] = target: Gal3S(b1-4)[Fuc(a1-3)]GlcNAc
# Method in brief: as §1
# Gal6S(b1-3)GlcNAc = target: Gal6S(b1-3)GlcNAc
# Method in brief: as §1
# GalNAc4S6S(b1-4)GlcNAc = target: GalNAc4S6S(b1-4)GlcNAc
# Method in brief: as §1
# GlcA(b1-6)Gal = target: GlcA(b1-6)Gal
# Method in brief: as §1
# [17] = target: GlcNAc(a1-4)Gal(b1-4)GlcNAc
# Method in brief: as §1
# [18] = target: GlcNAc(b1-2)Man(a1-3)[GlcNAc(b1-4)][GlcNAc(b1-2)Man(a1-6)]Man(b1-4)GlcNAc(b1-4)GlcNAc
# Method in brief: as §1
# [19] = target: GlcNAc(b1-2)[GlcNAc(b1-4)]Man(a1-3)[GlcNAc(b1-2)Man(a1-6)]Man(b1-4)GlcNAc(b1-4)GlcNAc
# Method in brief: as §1
# [20] = target: GlcNAc(b1-2)[GlcNAc(b1-4)]Man(a1-3)[GlcNAc(b1-4)][GlcNAc(b1-2)[GlcNAc(b1-6)]Man(a1-6)]Man(b1-4)GlcNAc(b1-4)GlcNAc
# Method in brief: as §1
# GlcNAc(b1-3)Fuc = target: GlcNAc(b1-3)Fuc
# Method in brief: as §1
# [21] = target: GlcNAc(b1-3)Gal(b1-3)GalNAc
# Method in brief: as §1
# [22] = target: GlcNAc(b1-3)Gal(b1-4)GlcNAc(b1-3)Gal(b1-4)GlcNAc(b1-2)Man(a1-3)[GlcNAc(b1-3)Gal(b1-4)GlcNAc(b1-3)Gal(b1-4)GlcNAc(b1-2)Man(a1-6)]Man(b1-4)GlcNAc(b1-4)GlcNAc
# Method in brief: as §1
# [23] = target: GlcNAc(b1-3)Gal(b1-4)GlcNAc(b1-3)Gal(b1-4)GlcNAc(b1-2)[GlcNAc(b1-3)Gal(b1-4)GlcNAc(b1-3)Gal(b1-4)GlcNAc(b1-6)]Man(a1-6)[GlcNAc(b1-3)Gal(b1-4)GlcNAc(b1-3)Gal(b1-4)GlcNAc(b1-2)Man(a1-3)]Man(b1-4)GlcNAc(b1-4)[Fuc(a1-6)]GlcNAc
# Method in brief: as §1
# [24] = target: GlcNAc(b1-4)GlcNAc(b1-4)GlcNAc(b1-4)GlcNAc(b1-4)GlcNAc
# Method in brief: as §1
# [25] = target: GlcNAc(b1-6)Gal(b1-4)GlcNAc
# Method in brief: as §1
# [26] = target: Man(a1-2)Man(a1-3)[Man(a1-6)]Man(a1-6)[Man(a1-2)Man(a1-3)]Man(b1-4)GlcNAc(b1-4)GlcNAc
# Method in brief: as §1
# [27] = target: Neu5Ac(a2-3)Gal(b1-3)GalNAc(b1-4)[Neu5Ac(a2-8)Neu5Ac(a2-3)]Gal(b1-4)Glc
# Method in brief: as §1
# [28] = target: Neu5Ac(a2-3)Gal(b1-3)GlcNAc(b1-2)Man(a1-3)[Neu5Ac(a2-3)Gal(b1-3)GlcNAc(b1-2)Man(a1-6)]Man(b1-4)GlcNAc(b1-4)GlcNAc
# Method in brief: as §1
# [29] = target: Neu5Ac(a2-3)Gal(b1-4)GlcNAc(b1-2)Man(a1-3)[Neu5Ac(a2-3)Gal(b1-4)GlcNAc(b1-2)Man(a1-6)]Man(b1-4)GlcNAc(b1-4)GlcNAc
# Method in brief: as §1
# [30] = target: Neu5Ac(a2-3)Gal(b1-4)GlcNAc(b1-3)Gal(b1-4)[Fuc(a1-3)]GlcNAc
# Method in brief: as §1
# [31] = target: Neu5Ac(a2-3)Gal(b1-4)[Fuc(a1-3)]GlcNAc
# Method in brief: as §1
# [32] = target: Neu5Ac(a2-3)Gal(b1-4)[Fuc(a1-3)]GlcNAc(b1-3)Gal
# Method in brief: as §1
# [33] = target: Neu5Ac(a2-6)Gal(b1-4)GlcNAc(b1-2)Man(a1-3)[Neu5Ac(a2-6)Gal(b1-4)GlcNAc(b1-2)Man(a1-6)]Man(b1-4)GlcNAc(b1-4)[Fuc(a1-6)]GlcNAc
# Method in brief: as §1
# [34] = target: Neu5Ac(a2-6)Gal(b1-4)GlcNAc(b1-2)[Neu5Ac(a2-6)Gal(b1-4)GlcNAc(b1-4)]Man(a1-3)[GlcNAc(b1-4)][Neu5Ac(a2-6)Gal(b1-4)GlcNAc(b1-4)Man(a1-6)]Man(b1-4)GlcNAc(b1-4)GlcNAc
# Method in brief: as §1
# [35] = target: Neu5Ac(a2-6)GlcNAc(b1-4)GlcNAc
# Method in brief: as §1
# [36] = target: Neu5Ac(a2-8)Neu5Ac(a2-3)[GalNAc(b1-4)]Gal(b1-4)Glc
# Method in brief: as §1
# [37] = target: Neu5Ac(a2-8)Neu5Gc(a2-3)Gal(b1-4)GlcNAc
# Method in brief: as §1
# [38] = target: Neu5Ac9Ac(a2-6)Gal(b1-4)GlcNAc
# Method in brief: as §1
# [39] = target: Neu5Gc(a2-3)Gal(b1-4)GlcNAc
# Method in brief: as §1
# [40] = target: Neu5Gc(b2-6)Gal(b1-4)GlcNAc
# Method in brief: as §1
binder,measurement,setting,value
B1,glycan array binding signal (z-score),[1],2.61
same,glycan array binding signal (z-score),[2],-0.248
same,glycan array binding signal (z-score),[3],0.108
same,glycan array binding signal (z-score),[4],4.52
same,glycan array binding signal (z-score),[5],-0.71
same,glycan array binding signal (z-score),[6],0.515
same,glycan array binding signal (z-score),[7],-1.39
same,glycan array binding signal (z-score),[8],-0.596
same,glycan array binding signal (z-score),[9],-1.73
same,glycan array binding signal (z-score),Gal(b1-3)GalNAc(b1-3)Gal,-0.932
same,glycan array binding signal (z-score),Gal(b1-3)GlcNAc,0.236
same,glycan array binding signal (z-score),[10],3.09
same,glycan array binding signal (z-score),[11],-0.308
same,glycan array binding signal (z-score),[12],-0.077
same,glycan array binding signal (z-score),[13],5.18
same,glycan array binding signal (z-score),[14],2.58
same,glycan array binding signal (z-score),Gal(b1-6)Gal,0.805
same,glycan array binding signal (z-score),[15],-0.32
same,glycan array binding signal (z-score),[16],-0.324
same,glycan array binding signal (z-score),Gal6S(b1-3)GlcNAc,-0.599
same,glycan array binding signal (z-score),GalNAc4S6S(b1-4)GlcNAc,-0.245
same,glycan array binding signal (z-score),GlcA(b1-6)Gal,2.83
same,glycan array binding signal (z-score),[17],-0.454
same,glycan array binding signal (z-score),[18],-0.821
same,glycan array binding signal (z-score),[19],1.11
same,glycan array binding signal (z-score),[20],-0.289
same,glycan array binding signal (z-score),GlcNAc(b1-3)Fuc,-0.235
same,glycan array binding signal (z-score),[21],-0.447
same,glycan array binding signal (z-score),[22],2.6
same,glycan array binding signal (z-score),[23],2.84
same,glycan array binding signal (z-score),[24],-0.476
same,glycan array binding signal (z-score),[25],0.133
same,glycan array binding signal (z-score),[26],0.494
same,glycan array binding signal (z-score),[27],-0.869
same,glycan array binding signal (z-score),[28],6.23
same,glycan array binding signal (z-score),[29],0.306
same,glycan array binding signal (z-score),[30],-0.998
same,glycan array binding signal (z-score),[31],-1.44
same,glycan array binding signal (z-score),[32],-0.162
same,glycan array binding signal (z-score),[33],2.81
same,glycan array binding signal (z-score),[34],0.093
same,glycan array binding signal (z-score),[35],1.36
same,glycan array binding signal (z-score),[36],-0.759
same,glycan array binding signal (z-score),[37],-1.02
same,glycan array binding signal (z-score),[38],1.65
same,glycan array binding signal (z-score),[39],3.09
same,glycan array binding signal (z-score),[40],-0.76
